Screening results (PubChem)
Most compounds without a hit are left out; they make up all but 8% or so of the library.
KB-3-1 tox: qHTS assay for MDR1-selective chemotherapeutics: Primary screen using the parental adenocarcinoma cell KB-3-1; hit rate 1.4% among 400,000; Potency, µM (series often up to 46.1 µM), actives largely listed as cytotoxic; KB-3-1 viability, CellTiter-Glo ATP luminescence, 72 h; also: nearly all actives have a fitted effect of over 60% in size
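Cytotoxicity measured as CellTiter-Glo luminescence after 72 h at 37 C. Compound titrations were pinned onto drug-naive KB-3-1 parental adenocarcinoma cells grown in DMEM with 10% FBS, and normalized data fitted to concentration-response curves.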
MCF10A rereplic: A quantitative high throughput screen for small molecules that induce DNA re-replication in MCF 10a normal breast cells | Potency, µM (titrated, usually from 46.1 µM), usual class: activators | hit rate 2.9% among 350,000 | AID 624296, 2012 | MCF 10A DNA re-replication, Hoechst nuclear intensity, 48 h; also: nearly all actives have a fitted effect of over 50% in size
HT1080 IDH1KD tx: qHTS for induction of synthetic lethality in tumor cells producing 2HG: qHTS for the HT-1080-IDH1KD cell line | HT-1080 IDH1 knockdown viability, ATP luminescence, 48 h | Potency, µM (doses to about 46.1 µM), usual class: cytotoxic | hit rate 2% among 360,000 | AID 686971, 2013
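Knockdown cells (IDH1KD HT-1080) received compounds 2 h after plating at 750 cells/well and were kept 48 h at 37 °C in 5% FBS RPMI. A CellTiter-Glo luminescence read gave % activity for curve fitting.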
HT1080-NT tox: qHTS for induction of synthetic lethality in tumor cells producing 2HG: qHTS for the HT-1080-NT fibrosarcoma cell line. hit rate 1.6% among 360,000. HT-1080-NT fibrosarcoma viability, CellTiter-Glo ATP luminescence, 48 h. Potency, µM (titrated, usually from 46.1 µM), hits mostly cytotoxic;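 also: NT is the 2HG producing partner of a matched IDH1 knockdown line; nearly all actives have a fitted effect of over 55% in size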
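Read-out is CellTiter-Glo luminescence after 10 minutes at room temperature, following 48 hours' compound treatment of HT-1080-NT cells (750 cells/well, RPMI, 5% FBS, 37 degrees C).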
KB-V1 cytotox: qHTS assay for MDR1-selective chemotherapeutics: Primary screen using the drug-selected MDR subline cells KB-V1; hit rate 3.4% among 400,000; KB-V1 MDR cells viability, CellTiter-Glo, 72 h; Potency, µM (series often up to 46.1 µM), hits mostly cytotoxic; also: nearly all actives have a fitted effect of over 60% in size
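qHTS viability screen in drug-selected KB-V1 MDR cells: 72 h compound treatment at 37 degrees C, ATP luminescence end point.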
SW480 rereplic: A quantitative high throughput screen for small molecules that induce DNA re-replication in SW480 colon adenocarcinoma cells; SW480 DNA re-replication, Hoechst DNA content imaging, 48 h; Potency, µM (doses to about 46.1 µM), usual class: activators; hit rate 1.8% among 340,000; AID 624297, 2012; also: nearly all actives have a fitted effect of over 55% in size
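Image-based DNA-content assay: after two days of treatment, nuclei were labelled with the DNA dye Hoechst and imaged, and hits were compounds raising the count of nuclei showing high fluorescence intensity.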
Of the large screens only hits and unclear results are named; the others gave an inactive call; ! = repeats disagree. Calls follow the shape of the dose curve; as a rule, active = well fitted curve in the direction sought with a large enough effect; inconclusive = small, poorly fitted or top-dose-only effect, or another doubt; inactive = no such curve, though single readings can be large; an effect the other way counts as inactive or inconclusive.

COc1cc(NC(=O)c2ccc(-c3c(C)noc3C)c3ccoc23)cc(OC)c1OC	KB-3-1 tox inconclusive, HT1080 IDH1KD tx inconclusive, KB-V1 cytotox 5.8µM (no result: MCF10A rereplic, SW480 rereplic)
O=C(NC1CCCc2ccccc21)C1CCN(c2c3c(nc4ncnn24)CCC3)CC1 (configuration not stated)	KB-V1 cytotox 21µM
CN1CCc2c(OCc3ccc(F)cc3)cccc2C1=O	KB-V1 cytotox inconclusive
O=C(CN1C(=O)NC2(CCCc3ccccc32)C1=O)c1ccc(F)cc1 (configuration not stated)	none
Cc1ccc(S(=O)(=O)N(CC(=O)NCCC2=CCCCC2)Cc2ccccc2)cc1	KB-3-1 tox inconclusive, MCF10A rereplic inconclusive, HT1080 IDH1KD tx inconclusive, HT1080-NT tox inconclusive, KB-V1 cytotox 18µM, SW480 rereplic inconclusive
COc1ccc(CCN(C(=O)C(F)(F)F)C(C(=O)NC2CCCC2)c2cccs2)cc1OC (configuration not stated)	KB-V1 cytotox 9.2µM
COc1ccccc1-c1noc(CCC(=O)Nc2cccc(C(F)(F)F)c2)n1	KB-3-1 tox inconclusive, KB-V1 cytotox 21µM
Nn1cnnc1N/N=C/c1ccc(Cl)cc1Cl	HT1080 IDH1KD tx inconclusive, HT1080-NT tox inconclusive
OC(CNCC1(N2CCCCC2)CCCCC1)COc1ccc(Cl)cc1Cl (configuration not stated)	MCF10A rereplic inconclusive, HT1080 IDH1KD tx 18µM, HT1080-NT tox inconclusive, KB-V1 cytotox inconclusive, SW480 rereplic inconclusive
O=C(NCC(c1ccco1)N1CCCC1)c1cc2cc(Cl)ccc2o1 (configuration not stated)	MCF10A rereplic inconclusive, KB-V1 cytotox 9.2µM
CCOC(=O)C1=C(C)NC2=C(C(=O)C(C(=O)OCC)C(c3ccco3)C2)C1c1ccccc1C (configuration not stated)	none (no result: MCF10A rereplic, HT1080 IDH1KD tx, HT1080-NT tox, SW480 rereplic)
CC1CC(C)CN(S(=O)(=O)c2ccc(Oc3ccc([N+](=O)[O-])cc3)cc2)C1 (configuration not stated)	KB-3-1 tox inconclusive, MCF10A rereplic inconclusive, KB-V1 cytotox 13µM
COc1ccc(-c2ccc(SC)nn2)cc1	KB-3-1 tox 8.2µM, HT1080 IDH1KD tx 23µM, HT1080-NT tox 21µM, KB-V1 cytotox 9.2µM
COc1ccc(/C=C2\Sc3ccc(C(=O)N4CCN(Cc5ccccc5)CC4)cc3N(C)C2=O)cc1OC	MCF10A rereplic 21µM, HT1080-NT tox inconclusive, SW480 rereplic inconclusive
Nc1nc(CCl)nc(Nc2ccccc2)n1	KB-3-1 tox inconclusive, MCF10A rereplic inconclusive, HT1080 IDH1KD tx inconclusive, HT1080-NT tox 3.3µM, KB-V1 cytotox inconclusive, SW480 rereplic 6.5µM
CCOc1ccc(C(=O)CCN2CCCCC2)cc1	MCF10A rereplic inconclusive, HT1080-NT tox inconclusive
COC(=O)C1=CN(Cc2ccc(OC)c(OC)c2)C=C(C(=O)OC)C1c1ccc(O)cc1	MCF10A rereplic inconclusive, KB-V1 cytotox inconclusive
CC(C)Cc1c2c([nH]c(=S)c1C#N)CCCC2	KB-V1 cytotox inconclusive, SW480 rereplic 13µM
Cc1cc(C)cc(-n2c(C)cc(/C=N/NC(=O)c3ccncc3)c2C)c1	none
C/C(=N\Nc1ccc(Cl)cc1)c1c(O)cc(C)oc1=O	MCF10A rereplic inconclusive, HT1080 IDH1KD tx 23.1µM, HT1080-NT tox inconclusive
Cc1ccc(C(=O)O/N=C/c2c(Cl)n(C)c3ccccc23)cc1	none
O=C(NCc1ccco1)C(C(=O)c1ccccc1)n1ccccc1=O (configuration not stated)	none
COc1ccc(NC(=O)c2oc3ccccc3c2NC(=O)C(C)(C)C)cc1	HT1080 IDH1KD tx inconclusive, KB-V1 cytotox 9.2µM
Fc1ccccc1CSc1nnc(-c2cccnc2)o1	none
CCOC(=O)C1(CCCc2ccccc2)CCN(Cc2cn(CC)nc2C)CC1	KB-3-1 tox 21µM, MCF10A rereplic inconclusive, HT1080 IDH1KD tx inconclusive, HT1080-NT tox inconclusive, SW480 rereplic inconclusive
Nn1c(Cc2ccc(Br)cc2)n[nH]c1=S	KB-V1 cytotox inconclusive
O=C(O)CC/C(=N\Nc1ccc(S(=O)(=O)N2CCCC2)cc1[N+](=O)[O-])c1cccs1	HT1080 IDH1KD tx 32.6µM, HT1080-NT tox inconclusive, KB-V1 cytotox inconclusive
NNC(=O)c1oc2nc(-c3ccccc3)cc(-c3ccccc3)c2c1N	MCF10A rereplic 18µM, SW480 rereplic inconclusive
COc1ccc(OC(=O)c2cccc(S(=O)(=O)N3CC(C)OC(C)C3)c2)cc1 (configuration not stated)	none
CSc1ccccc1OCc1cc(C(=O)N(C)Cc2ccc(C)o2)no1	SW480 rereplic inconclusive
Nc1nc(COC(=O)c2ccc3c(c2)OCCO3)nc(Nc2ccccc2)n1	KB-V1 cytotox 21µM
COc1ccc(C(=O)Nc2cccc(-c3nnc(-c4ccco4)o3)c2)cc1	KB-3-1 tox inconclusive, MCF10A rereplic inconclusive, HT1080 IDH1KD tx inconclusive, HT1080-NT tox inconclusive, KB-V1 cytotox 13µM
CCCCn1nc(NC(=O)COC)c2cc3cc(OC)ccc3nc21	SW480 rereplic 15µM
Nc1c(-c2ccc3c(c2)OCCO3)oc2ccccc2c1=O	KB-3-1 tox inconclusive, MCF10A rereplic 18µM, KB-V1 cytotox inconclusive, SW480 rereplic 21µM
CC(C)N(C)S(=O)(=O)c1ccc(NC(=O)CSC(=S)N2CCCC2)cc1	none
COC(=O)/C=C(\C)NC(=O)c1cccs1	KB-V1 cytotox inconclusive
CCCn1c(SCC#N)nc2c(c1=O)C1(CCCC1)Cc1ccccc1-2	MCF10A rereplic inconclusive, HT1080 IDH1KD tx inconclusive, HT1080-NT tox inconclusive
CC1(C(=O)NCC2CC2)Cc2c(-c3cccc(C(F)(F)F)c3)ccnc2O1 (configuration not stated)	KB-3-1 tox inconclusive, HT1080 IDH1KD tx 21µM, HT1080-NT tox inconclusive, KB-V1 cytotox inconclusive (no result: MCF10A rereplic, SW480 rereplic)
COc1ccc(C2CC(C)=NN2C=O)cc1OC (configuration not stated)	none
Cc1ccc(S(=O)(=O)N2CCC(=O)N(CCOCc3ccccc3C)CC2)cc1	none
CCS(=O)(=O)N1Cc2ccccc2CC1C(=O)N(C)CC(=O)Nc1ccc(OC)cc1 (configuration not stated)	none
C=CCN1C(=O)c2ccccc2Sc2ccc(C(=O)N3CCN(C)CC3)cc21	KB-V1 cytotox 9.2µM
O=C(NC(=S)Nc1ccc(CN2CCOCC2)cc1)c1ccc2c(c1)OCCO2	KB-3-1 tox 18µM, MCF10A rereplic inconclusive, HT1080 IDH1KD tx inconclusive, HT1080-NT tox inconclusive, KB-V1 cytotox 21µM, SW480 rereplic inconclusive
C=CCNC(=O)/C(C#N)=C\c1cc(Cl)c(O)c(OCC)c1	SW480 rereplic inconclusive
